Experimental data from article PMC4336329 (PLoS ONE, 2015).
Among all 310,000 compounds or so, about 14,000 (4.5%) showed an effect of 50% or more. The effect is printed as a negative number. Only a selection was taken, and strong results are over-represented in it overall.

biological target: human ether-à-go-go-related gene (hERG) potassium channel (human, UniProt Q12809); assay: primary screen, population patch clamp on CHO cells stably expressing hERG; higher = less effect of the substance
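Further: peak tail current of the secondary pulse compared with the same well before compound.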

human ether-à-go-go-related gene (hERG) potassium channel, sequence (Q12809 whole entry, looked up): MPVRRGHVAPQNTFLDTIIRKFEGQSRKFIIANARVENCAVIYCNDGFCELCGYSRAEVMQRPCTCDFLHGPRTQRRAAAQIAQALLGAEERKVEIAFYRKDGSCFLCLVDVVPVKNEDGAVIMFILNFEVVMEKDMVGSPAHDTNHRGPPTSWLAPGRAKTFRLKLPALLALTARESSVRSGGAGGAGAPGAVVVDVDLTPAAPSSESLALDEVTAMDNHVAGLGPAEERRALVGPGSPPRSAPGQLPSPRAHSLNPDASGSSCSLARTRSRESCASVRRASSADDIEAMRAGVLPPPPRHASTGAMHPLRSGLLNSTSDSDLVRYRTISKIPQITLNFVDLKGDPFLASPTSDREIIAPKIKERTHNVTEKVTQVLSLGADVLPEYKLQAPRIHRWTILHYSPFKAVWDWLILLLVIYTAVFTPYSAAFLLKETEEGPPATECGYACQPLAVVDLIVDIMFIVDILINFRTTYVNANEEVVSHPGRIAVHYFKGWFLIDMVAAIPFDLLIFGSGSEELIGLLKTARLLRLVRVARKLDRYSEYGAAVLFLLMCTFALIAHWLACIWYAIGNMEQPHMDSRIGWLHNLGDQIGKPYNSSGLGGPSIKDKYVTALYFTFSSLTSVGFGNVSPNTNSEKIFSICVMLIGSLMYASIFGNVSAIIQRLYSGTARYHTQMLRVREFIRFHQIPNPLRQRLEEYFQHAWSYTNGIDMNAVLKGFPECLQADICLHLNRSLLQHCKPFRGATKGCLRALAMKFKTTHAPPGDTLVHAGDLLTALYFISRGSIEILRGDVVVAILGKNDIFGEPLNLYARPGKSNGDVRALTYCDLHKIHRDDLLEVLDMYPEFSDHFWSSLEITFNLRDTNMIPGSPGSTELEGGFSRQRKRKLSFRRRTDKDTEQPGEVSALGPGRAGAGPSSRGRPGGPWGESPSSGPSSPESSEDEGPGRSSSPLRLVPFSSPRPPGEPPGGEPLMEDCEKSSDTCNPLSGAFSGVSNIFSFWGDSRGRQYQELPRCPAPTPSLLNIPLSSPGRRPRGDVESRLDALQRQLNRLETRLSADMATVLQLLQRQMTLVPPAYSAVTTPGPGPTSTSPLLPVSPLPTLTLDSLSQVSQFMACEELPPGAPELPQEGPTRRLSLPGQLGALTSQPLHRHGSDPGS

SMILES	hERG current change (%, negative = inhibition) at 10uM [%]
O=C(CCCn1c(=O)c2sccc2n(Cc2ccc(F)cc2)c1=O)NCc1ccco1	-30.2
O=C(COc1ccc(Cl)cc1)N(Cc1ccco1)C1CCS(=O)(=O)C1 (stereo not shown)	-20.5
Cc1ccc(C(CNS(=O)(=O)c2ccc(Cl)cc2)N2CCN(C)CC2)cc1 (stereo not shown)	-72.8
CN1/C(=C/C=C(C#N)C#N)C=Cc2ccccc21	11.5
O=C(O)c1nn2c(C(F)(F)F)cc(-c3cccs3)nc2c1Cl	1.4
Nc1[nH]nc2nc3ccccc3cc12	23
O=[N+]([O-])c1ccc(C(O)CN2CCOCC2)cc1 (stereo not shown)	18.5
COC(=O)c1ccc(-n2cnc(Cl)n2)c(F)c1	-7.27
Cc1cc(NC(=O)COC(=O)C(C)Oc2ccc(Cl)cc2Cl)no1 (stereo not shown)	12.2
Cc1cc(OC(C)C(=O)N/N=C/CC(C)c2ccccc2)ccc1Cl (stereo not shown)	16.1
CCc1noc(C)c1C(=O)OC(C)C(=O)Nc1cc([N+](=O)[O-])ccc1OC (stereo not shown)	-53.1
COc1ccc(S(=O)(=O)N2CCOCC2)cc1C(=O)N(C)Cc1ccccc1F	-37.8
Cc1c(-c2cccc(Cl)c2)nc2ccccc2c1C(=O)NC1CC1	-60.6
CN(CCc1ccccn1)C(=O)c1cccnc1Oc1ccc(Cl)cc1	-19.5
Cc1ccc(C(CC(=O)NCCCN(C)C)c2ccc(OC(C)C)cc2)cc1 (stereo not shown)	-42.9
O=C(Nc1ccc(OC(F)(F)F)cc1)c1ccc(S(=O)(=O)N2CCOCC2)o1	-53.7
CCOC(=O)C1CCCN(Cc2ccc(OCC)cc2)C1 (stereo not shown)	-42.9
COc1ccc(-n2nc3c(c2NC(=O)c2ccc(S(=O)(=O)N4CCOCC4)cc2)CS(=O)(=O)C3)cc1	14.6
CCOC(=O)c1cc2c(ccn2C)n1Cc1ccccc1C	11.8
COc1ccc(-c2cc(C(=O)N3CCN(c4ccccc4OC)CC3)no2)cc1OC	-0.868
CCO[C@@H]1OC(C(=O)N2CCN(Cc3ccc4c(c3)OCO4)CC2)=C[C@H](C2CC2)[C@H]1CCCO	-18.7
CC(C)n1nnc2ccccc2c1=O	10

SMILES	hERG current change (%, negative = inhibition) at 10uM [%]
Cc1cccc(OCCCCn2c(CO)nc3ccccc32)c1	-5.5
Cl.OC(CNC1CCCC1)COc1ccc(-c2ccccc2)cc1 (stereo not shown)	-51.8
Cc1ccccc1-c1noc(CNC(=O)COc2ccccc2)n1	-10.4
CCn1nc(-c2ccccc2)nc2c(=O)n(C)c(=O)nc1-2	-27.6
CC1CCCC(C)N1C(=O)COC(=O)C12CC3CC(CC(Cl)(C3)C1)C2 (stereo not shown)	-18.2
CC1=C(C(=O)OCc2ccccc2)C(c2ccc(C#N)cc2)NC(=O)N1CCCC(=O)O (stereo not shown)	10.9
CCOc1ccc(/C=C/[N+](=O)[O-])c2ccccc12	-8.67
S=C(Nc1ccc(Oc2ccc(NC(=S)NC3CCCCC3)cc2)cc1)NC1CCCCC1	17.6
Cc1cc(C(=O)NCCCOC(C)C)c2ccccc2n1	-7.22
COC(=O)c1ccc(/C=C/C(=O)O)cc1	11.9
COc1ccc(NS(=O)(=O)c2cn(C)cn2)cc1	11.9
COc1ccc(NC(=O)CC2Oc3ccc(C)cc3NC2=O)cc1 (stereo not shown)	11.3
CCCCOc1ccc(/C=N/NC(=S)Nc2cccc(C)c2C)cc1	-15.8
COc1ccc(C(CCN(Cc2ccc(OC)c(OC)c2)C(C)=O)C(C)C)cc1 (stereo not shown)	-52.3
Cc1ccc(C2=CC(=O)C[C@H](c3ccc(Cl)cc3)C2)cc1	8.09
COC(=O)c1ccc(CN2CCCC(C(=O)c3cc(F)ccc3OC)C2)cc1 (stereo not shown)	-68
O=C1CCN(CCc2ccccc2)CCN1[C@H](CO)c1ccccc1	-25.7
O=C(COc1ccc(Br)cc1)Nc1ccc(N2CCOCC2)cc1N1CCOCC1	-7.56
O=C(c1ccc(Cl)cc1)C1CCCN(Cc2ccon2)C1 (stereo not shown)	-18
CCOC(=O)C1(CCCc2ccccc2)CCN(S(C)(=O)=O)CC1	-8.15
CC1CN=C(NCc2ccc(F)cc2)S1 (stereo not shown)	-8.5
CCOC(=O)/C(C)=N/NC(=O)c1cccc([N+](=O)[O-])c1	7.04

SMILES	hERG current change (%, negative = inhibition) at 10uM [%]
CCOC(=O)C1CCCN(Cc2nc(N)nc(Nc3ccc(Cl)cc3)n2)C1 (stereo not shown)	-79
CN1CCN(C(=O)Nc2cccc(-c3ccccc3)c2)CC1	-3.63
COCCCNc1nc(-c2ccc(Cl)cc2)nc2ccccc12	-1.64
CCc1ccc(-c2cc(C)no2)cc1S(=O)(=O)N1CCCN(Cc2ccc(F)cc2)C1	5.62
CSc1nccc(-c2nn(-c3ccc(C)cc3)ccc2=O)n1	-15
CC(=O)Nc1ccc(S(=O)(=O)N2CCC(C(=O)NCc3ccco3)CC2)cc1	0.324
CCSc1nnc(-c2cccs2)o1	10.1
Cc1nc2ccc3nc(NC(=O)c4ccc5c(c4)OCCO5)sc3c2s1	2.9
CN1CCN(C(=O)/C(=C/c2cccc([N+](=O)[O-])c2)NC(=O)c2ccccc2)CC1	-72.6
O=c1c2[nH]c3ccc(F)cc3c2ncn1CCN1CCOCC1	-41.1
Fc1ccc(NCc2ccccc2F)cc1Cl	-139
CCOc1ccc(C(C(=O)NC2CCCC2)N(C(=O)c2snc(C(N)=O)c2N)C2CCCC2)cc1 (stereo not shown)	-51.1
NC(=O)c1ccc(NC(=O)CSc2nnc(C3CCCCC3)n2N)cc1	18
Cc1ccc2c(c1)NC(=O)C(CC(=O)NCCCN1CCCC1=O)O2 (stereo not shown)	16.5
O=C1N/C(=C\c2ccc(O)cc2)C(=O)c2ccccc21	-1.53
CCCN1C2=NCCN2c2ccccc21.Cl	-9.75
O=C(NCc1ccc2c(c1)OCO2)C1CC(=O)N(CCc2ccccc2)C1 (stereo not shown)	3.54
COc1cccc(CNS(=O)(=O)c2cc3c(cc2C)NC(=O)CO3)c1	-25.4
CC(NCc1ccc2c(c1)OCO2)c1ccccc1.Cl (stereo not shown)	10.4
COc1cccc(CNC(=O)CN2CCC(c3nc4ccc(C)cc4[nH]3)CC2)c1	-68.4
CC(C)(C)CN1CCN(CC#Cc2ccccc2)CC1CCO (stereo not shown)	0.803
CCN(Cc1ccccc1)C(=O)COC(=O)c1cc(=O)[nH]c2ccccc12	-4.27

SMILES	hERG current change (%, negative = inhibition) at 10uM [%]
COc1cc(Cl)c(C)cc1NC(=O)CSc1nnc(-c2cccnc2)n1Cc1ccco1	-56.9
CCCCN(C(=O)CNC(=O)c1ccco1)C(C(=O)NC1CCCC1)c1ccc(OC)cc1 (stereo not shown)	-20.1
CCc1ccc(Nc2ccc(C(N)=O)cc2[N+](=O)[O-])cc1	8.56
O=C(CN1CCN(C(=O)c2cncn2-c2ccccc2)CC1)Nc1ccccc1Cl	-77.3
COC(=O)c1c(NC(=O)CSc2nnc(-c3cccnc3)n2Cc2ccco2)sc(C)c1C	-59.3
CCn1cc(C(=O)NCc2cccnc2)c(=O)c2cc(F)c(N3CCN(C(=O)c4ccco4)CC3)cc21	-37.6
Cc1nnc(NC(=O)CCSc2ccccc2)s1	1.73
O=P(O)(CCc1ccccn1)CN1CCCCC1	-67.6
CCc1ccc(NC(=O)CNS(=O)(=O)c2c(C)noc2C)cc1	-2.28
COCCCNC(=O)c1ccc(OC)c(OC2CCN(C(C)C)CC2)c1	10.3
CCOc1ccc(N(C(C)C(=O)NCc2ccco2)S(C)(=O)=O)cc1 (stereo not shown)	-2.31
OCCNc1c2c(nc3ccccc13)CCCC2	-39
CNC(=S)N1C2CCCC1CC(NC(=O)c1ccc(F)cc1)C2 (stereo not shown)	6.93
CN(CCOc1ccc(Cl)cc1)CC(=O)Nc1ccc(OC(F)F)cc1	-71.4
CC1CCCCN1C(=O)CSc1nnc(-c2ccco2)o1 (stereo not shown)	2.08
O=C(NCc1cccc(C(F)(F)F)c1)C1CC2Cn3c(nc4ccccc43)C2N1Cc1ccccc1 (stereo not shown)	-57.8
Cc1cnc(NC(=O)CSC(=S)N2CCOCC2)s1	15.4
CCOc1ccc(C(=S)N2CCCC2)cc1	-7.78
Cc1cccc(NC(=O)c2sc(NC(=O)c3ccco3)c(C#N)c2C)c1C	5.79
